# Data from PubChem BioAssay AID2284366 (EPA ToxCast).
# Records with an inconclusive call do not appear. Calls of active or inactive are those of the source. The calls were made as follows: active = hit-call score of the fitted dose curve at least 0.9, where 1 is the maximum; inconclusive = response in the unintended direction; inactive = score below 0.9.
# Tested on: zebrafish Peroxisome Proliferator-activated Receptor gamma (PPARg), gene 557037
# Assay: ATG_zfPPARg_EcoTox2: Attagene TRANS-FACTORIAL EcoTox-2 HepG2 Assay for zebrafish Peroxisome Proliferator-activated Receptor gamma (PPARg)
# Experimental: ATG_EcoTox2 is a cell-based, multiplexed assay created by modifying the existing Attagene TRANS-FACTORIAL system to include a panel of nuclear receptors from some or all the following species: human (Homo sapiens), african clawed frog (Xenopus laevis), rainbow trout (Oncorhynchus mykiss), japanese medaka (Oryzias latipes), and zebrafish (Danio rerio). The ECOTOX2-FACTORIAL format uses HepG2, a human liver cell line, with measurements taken at 24 hours after chemical dosing in a 24-well plate. ATG_zfPPARg_EcoTox2 is one of 29 assay components calculated in the ATG_EcoTox2 assay. It is designed to make measurements of mRNA induction, a form of inducible reporter, as detected with fluorescence intensity signals by Reverse transcription polymerase chain reaction (RT-PCR) and Capillary electrophoresis technology.The assay endpoint ATG_zfPPARg_EcoTox2 was analyzed in the positive analysis fitting direction relative to DMSO as the negative control and baseline of activity. Using a type of inducible reporter, measures of mRNA for gain-of-signal activity can be used to understand the reporter gene at the transcription factor-level as they relate to the gene PPARg. Furthermore, this assay endpoint can be referred to as a primary readout, because this assay has produced multiple assay endpoints where this one serves a reporter gene function. To generalize the intended target to other relatable targets, this assay endpoint is annotated to the nuclear receptor intended target family, where the subfamily is non-steroidal.
# Human liver HepG2 cells are transiently transfected with multiple reporter transcription units (MRTUs) in 6-well plates using FuGene 6 reagent (Roche; 3 ml FuGene/1 mg DNA). The MRTU constructs are regulated by a cis-regulating element (promoter). Each RTU expresses a GAL4-UAS that regulates the transcription of a nearby target reporter gene sequence. A major difference between the CIS and TRANS system is that in CIS activities of endogenous TFs are measured, whereas the TRANS assay evaluates changes in activities of exogenous, chimeric NR-Gal4 proteins. […] At the end of 24 hour incubation, total RNA was isolated using TriZol reagent (Invitrogen). The isolated RNA is then reverse-transcribed using oligo(dT) primer and Mo-MLV reverse transcriptase (Invitrogen) with DNAse I (Ambion) treatment for 30 min. The one-tenth of the produced cDNA was amplified by PCR using Taq DNA polymerase (Invitrogen) and two reporter sequence-specific primers. The PCR products were fluorescently labeled by primer extension with 6-arboxyfluorescein (6-FAM) 5'-labeled reporter sequence-specific primer (2 min at 95 C, 20 s at 68 C and 10 min at 72 C) and these products were digested with 5U of HpaI (New England Biolabs) for 2h at 37 C. The fragments were purified using Qiaquick PCR columns (Qiagen), analyzed on an ABI 3130xL genetic analyzer (Applied Biosystems) with peak positions identified by using a set of X-rhodamine (ROX)-labeled MapMarker1000 molecular weight standards (BioVentures). The raw capillary electrophoresis data was processed using Attagraph software (Attagene).
Structure (SMILES),outcome,AC50
CC(C)(Oc1ccc(Cl)cc1)C(=O)O,inactive,
CC(C)OC(=O)C(C)(C)Oc1ccc(C(=O)c2ccc(Cl)cc2)cc1,inactive,
Cc1ccc(C)c(OCCCC(C)(C)C(=O)O)c1,inactive,
C=C(c1ccc(C(=O)O)cc1)c1cc2c(cc1C)C(C)(C)CCC2(C)C,,2.23 µM (active)
CN(CCOc1ccc(CC2SC(=O)NC2=O)cc1)c1ccccn1 (stereo not given),inactive,
Cc1nc(-c2ccc(C(F)(F)F)cc2)sc1C(=O)NCc1ccc(OC(C)(C)C(=O)O)cc1,,21.3 µM (active)
C[C@]12C=CC(=O)C=C1CC[C@@H]1[C@@H]2C(=O)C[C@@]2(C)[C@H]1CC[C@]2(O)C(=O)CO,inactive,
Cc1cccc(Nc2cc(Cl)nc(SCC(=O)O)n2)c1C,inactive,
Cc1c(C)c2c(c(C)c1O)CCC(C)(COc1ccc(CC3SC(=O)NC3=O)cc1)O2 (stereo not given),inactive,
C[C@@H]1C[C@H]2[C@@H]3CCC4=CC(=O)C=C[C@]4(C)[C@@]3(F)[C@@H](O)C[C@]2(C)[C@@]1(O)C(=O)COP(=O)(O)O,inactive,
